Screens: PubChem, Broad Institute
NSD2 inh = NSD2 histone methyltransferase inhibitors, primary screen, biochemical, AlphaScreen, single concentration, set 2; Histone-lysine N-methyltransferase NSD2 (Homo sapiens), O96028; NSD2 peptide methylation, 120 min; inhibition, % at 12.5 µM; 310,000 compounds, 0.54% hits; in the data active means inhibition above about 50%
CASP6 VEID inh = human caspase-6 inhibitors, primary screen, biochemical, VEID-R110 fluorescence, single point, set 2 | inhibition, % at 12.5 µM | purified caspase-6, Z-VEID-R110 cleavage fluorescence | 350,000 compounds, 0.53% hits;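 active means mean inhibition across replicates at least about 35%, with every replicate also reaching that limit, limit read from the data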;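 further: 0% = median of neutral control wells and 100% = no fluorescence left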
Target sequence (P55212 24-179 limits assumed): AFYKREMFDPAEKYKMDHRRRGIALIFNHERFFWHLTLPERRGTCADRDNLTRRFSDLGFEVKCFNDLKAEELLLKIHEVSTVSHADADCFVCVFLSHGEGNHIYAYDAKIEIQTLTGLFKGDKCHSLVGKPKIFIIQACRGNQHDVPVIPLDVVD
Target sequence (P55212 194-293 limits assumed): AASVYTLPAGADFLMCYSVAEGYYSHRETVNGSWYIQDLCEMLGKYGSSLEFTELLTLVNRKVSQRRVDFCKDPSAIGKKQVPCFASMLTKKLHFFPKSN
C-LANA FP = inhibitors of KSHV C-LANA binding to DNA, primary screen, biochemical, fluorescence polarization, FAM-LBS DNA, MBP-C-LANA, single point; inhibition, % at 9 µM; 340,000 compounds, 0.078% hits; AID 504423, 2011;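 active means highest replicate inhibition at or above 60% at 9 µM, even if other replicates fall short; inactive means all replicates below 60% inhibition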;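 further: 0% = neutral control wells and 100% = 4 µM acridine orange control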
N-glyco inh = increase of ERlucT glycosylation luciferase signal, primary screen, N-linked glycosylation inhibitor project, D54 ERlucT cells, luminescence, set 2 | D54 ERlucT glycosylation luciferase reporter, 24 h; percent of 100 nM tunicamycin response | reporter increase, % at 12.5 µM | 360,000 compounds, 0.23% hits;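 active means mean luciferase reporter signal, scaled so untreated is 0 and the glycosylation-blocking control 100, at or above a set limit in every replicate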;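 further: luciferase carries N-glycosylation sites so blocking glycosylation raises the light; 0% = median of neutral control wells and 100% = median of 100 nM tunicamycin wells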
HDAC3 inh = HDAC3 deacetylase inhibitors, primary screen, biochemical, fluorescence, cell-free homogeneous. inhibition, % at 8.3 µM. 320,000 compounds, 0.15% hits. recombinant HDAC3, fluorogenic peptide/trypsin coupled. Histone deacetylase 3 (Homo sapiens), O15379; in the data active means inhibition above about 26%, passing the limit was not always enough
Keap1 Nrf2 FP = Keap1-Nrf2 protein-protein interaction inhibitors, primary screen, biochemical, fluorescence polarization, single point | 340,000 compounds, 0.15% hits | Kelch-like ECH-associated protein 1 (Homo sapiens), Q14145 | Keap1 Kelch-Nrf2 peptide fluorescence polarization, 1536-well | inhibition, % at 9.4 µM; in the data active means inhibition above about 12%;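 further: human Keap1 Kelch domain with fluorescein labeled Nrf2 9mer peptide probe; 0% = neutral control wells and 100% = peptide positive control; higher means more block of Keap1 binding to Nrf2 peptide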
Alpha artifact = AlphaScreen signal interference with preloaded methylated product, dose response, artefact control for NSD2 inhibitor project, biochemical, cherry-picked samples; shares compounds with NSD2 inh; AlphaScreen artifact counterscreen, preloaded methylated H4 peptide; AC35, µM (doses to about 10 µM), for inactives: at the top dose activity change, negative = signal loss; 1,500 compounds, 9.4% hits; AID 1053174, 2014; call rule not given here
An asterisk follows results filed as active; ? = inconclusive; nt = no result shown. Only some compounds are listed: those with a hit (about 1.1% of all), similar ones and a draw of the others.

SMILES | NSD2 inh | CASP6 VEID inh | C-LANA FP | N-glyco inh | HDAC3 inh | Keap1 Nrf2 FP | Alpha artifact
CC(C)NC(=O)N(C)C[C@H]1Oc2ccc(NS(=O)(=O)c3ccccc3)cc2CC(=O)N([C@@H](C)CO)C[C@H]1C | nt | 3 | nt | nt | nt | nt | nt
CCCN=C(C)C1=C(O)c2ccccc2C1=O | 15 | 1 | 0 | 0 | 6 | -2 | nt
N=c1c(C(=O)NCc2ccco2)cc2c(=O)n3ccccc3nc2n1C1CCCC1 | 66* | 99* | 0 | 5 | -57 | -3 | 1%
COc1ccc(N2CCN(C(=O)CN(C)S(=O)(=O)c3ccc4c(c3)c(=O)n(C)c(=O)n4C)CC2)cc1 | 3 | 0 | 0 | 0 | 1 | 4 | nt
COCCCNC(=O)COc1ccc(Cl)c(C)c1 | 56* | nt | 0 | -1 | 6 | -1 | 4%
C[C@@H]1CN([C@@H](C)CO)C(=O)c2cc(NC(=O)CCCN(C)C)ccc2O[C@H]1CN(C)C | nt | 0 | nt | nt | nt | nt | nt
Cc1nc2cc(C(=O)NCc3cccnc3)ccc2n1-c1ccc(F)cc1F | 50* | 2 | 1 | 0 | 2 | -5 | -3%
CCN1C(=O)c2cccc3c(S(=O)(=O)Nc4ccncc4)ccc1c23 | -1 | nt | -1 | 4 | 4 | -2 | nt
COc1ccc(NC(=O)N(C)C[C@@H]2Oc3ccc(NC(=O)Cn4cnnn4)cc3CC(=O)N([C@H](C)CO)C[C@@H]2C)cc1 | nt | -3 | nt | nt | nt | nt | nt
C[C@@H]1CN([C@@H](C)CO)C(=O)c2cccc(NS(=O)(=O)c3ccccc3)c2O[C@H]1CN(C)C(=O)Nc1ccccc1 | nt | 0 | nt | nt | nt | nt | nt
Cc1ncc(CO)c2c1Oc1nc(-c3ccccc3)nc(SCC(=O)N3CCOCC3)c1C2 | 79* | 6 | -3 | 0 | -8 | -3 | -10%
C[C@@H]1CN([C@H](C)CO)C(=O)Cc2cc(NC(=O)CCN3CCOCC3)ccc2O[C@H]1CN(C)Cc1ccc(Oc2ccccc2)cc1 | nt | 1 | nt | nt | nt | nt | nt
CCCCCC(=O)N1CC2(CC(c3cccc(NC(=O)[C@@H]4CCC(=O)N4)c3)=NO2)C[C@@H]1C(N)=O (stereo partly specified) | nt | 7 | 2 | -1 | -3 | -1 | nt
Cc1ccc(S(=O)(=O)N2CCCCC2CCNC(=O)C(=O)Nc2ccccc2F)cc1 (stereo unspecified) | 95* | 0 | -1 | 13 | -2 | -2 | 2%
CCN(CC)S(=O)(=O)c1ccc(-c2cn3cc(Cl)ccc3n2)cc1 | 77* | 1 | -3 | 6 | -6 | 0 | 2%
COc1ccc(C(=O)N/N=C(\C)c2ccc3c(c2)C2C=CCC2C(c2ccccc2)N3)cc1 (stereo unspecified) | nt | nt | -1 | 2 | -6 | -6 | nt
NC(=S)NN=Cc1ccc(-c2ccc(S(=O)(=O)Nc3ncccn3)cc2)o1 | 145* | 38* | 73* | 0 | nt | ? | -8%
CC1(C)Cc2ccccc2C2=NNC(=O)C2=N1 | 106* | 15 | 17 | -8 | 5 | 0 | 3%
COc1ccccc1NC(=O)N(C)C[C@@H]1Oc2ncc(C#CCN(C)C)cc2C(=O)N([C@H](C)CO)C[C@H]1C | nt | -1 | nt | nt | nt | nt | nt
N=C1/C(=C\c2coc3ccccc3c2=O)C(=O)N=C2SC=CN12 | 32 | 3 | 14 | 4 | 5 | -18 | nt
C[C@H](O)C#Cc1ccc2c(c1)O[C@H](CN(C)Cc1cncnc1)[C@@H](C)CN([C@H](C)CO)S2(=O)=O | nt | 3 | nt | nt | nt | nt | nt
Cc1cc(C)nc(NS(=O)(=O)c2ccc(-n3cccc3)cc2)n1 | 73* | nt | 0 | -1 | -3 | 1 | -1%
COc1cc(CC(=O)N2CCc3ccccc32)cc(OC)c1OC | nt | nt | -1 | -1 | -17 | -7 | nt
CCc1ccc(N2C(=O)C3C(C2=O)N2CCCN2C3c2ccccc2)cc1 (stereo unspecified) | 64* | 3 | -4 | 2 | -1 | -6 | 0%
Cc1cccc(C(=O)Nc2cccc(-c3cnc4ccccc4n3)c2)c1 | 57* | nt | -1 | 1 | -1 | 3 | -2%
SMILES | NSD2 inh | CASP6 VEID inh | C-LANA FP | N-glyco inh | HDAC3 inh | Keap1 Nrf2 FP | Alpha artifact
CCOc1ccccc1/C=C\c1nc(O)c([N+](=O)[O-])c(=O)[nH]1 | 1 | 8 | -3 | 2 | 1 | 0 | nt
CCOC(=O)C1=C(C)NC(=S)NC1c1ccc(-c2ccc(Cl)cc2)o1 (stereo unspecified) | 1 | -1 | 3 | -1 | 0 | -11 | nt
CCCCC(=O)OCc1cn(-c2ccc(Cl)cc2)nn1 | 121* | nt | -1 | 2 | -4 | -2 | 6%
COc1ccc(CNC(=O)c2nnn(-c3cccc(C(F)(F)F)c3)c2N)cc1 | 51* | 14 | 13 | 5 | 3 | 1 | 2%
C(=C\c1ccc(C2[C@@H]3CN(Cc4cccnc4)C[C@H]2N3)cc1)/c1ccccc1 (stereo partly specified) | nt | 3 | nt | nt | nt | nt | nt
CC(=O)C(C(C)=O)C1(O)C(=O)c2ccccc2C1=O | 104* | 8 | 1 | -1 | -7 | -10 | 1%
C/C=C/c1ccccc1[C@H]1[C@H](C#N)N(c2nc(CC)cs2)[C@H]1CO | nt | 0 | nt | nt | nt | nt | nt
CC1C/C(=C\c2cccnc2)C(=O)/C(=C/c2cccnc2)C1 (stereo unspecified) | 58* | nt | 0 | -21 | 5 | -5 | -8%
O=C(c1ccccc1F)N1CC(=O)N2[C@@H](CO)[C@H](c3ccc(C#Cc4ccc(F)cc4)cc3)[C@@H]2C1 | nt | -1 | nt | nt | nt | nt | nt
Cc1cc([N+](=O)[O-])cc2c1NC(=O)C2(O)N1CCOCC1 (stereo unspecified) | 59* | 7 | 0 | -1 | -2 | -6 | 2%
Cc1noc(C)c1S(=O)(=O)Nc1ccc2c(c1)C(=O)N([C@H](C)CO)C[C@@H](C)[C@@H](CN(C)CC1CCCCC1)OCCCC[C@@H](C)O2 | nt | -2 | nt | nt | nt | nt | nt
COc1ccccc1C(=O)Nc1ccccc1C(=O)N1CCCC1 | -2 | nt | -2 | 0 | 3 | -5 | nt
CC(=O)NC(c1cccc(F)c1)c1nc(-c2ccccc2)cs1 (stereo unspecified) | 5 | -1 | nt | 3 | nt | nt | nt
